Measured values: PubChem BioAssay AID1619 (SRMLSC, 2009)
Hit rate of the full screen: of about 220,000 compounds, about 830 (0.38%) were called active.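 The calls were made as follows: active = compound inhibiting the enzyme by more than half at any dose during confirmatory dose-response retesting; inconclusive = strong single-dose inhibitors picked by rank but not retested; inactive = the rest.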 A selection follows. Measured potencies and affinities stand elsewhere.

Each molecule was assayed against Leucine aminopeptidase (Plasmodium falciparum (isolate 3D7)) (UniProt Q8IL11) (assay: P. falciparum M17LAP inhibitors, primary screen, biochemical, fluorogenic H-Leu-NHMec substrate, 1536-well (AID 1619;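 also: plate controls were full reaction with DMSO carrier for no effect and no enzyme background for full effect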)). Conditions: recombinant M17LAP, H-Leu-NHMec fluorogenic kinetic assay; at 30 µM; stronger effect = higher value.
Chain of Leucine aminopeptidase (Plasmodium falciparum (isolate 3D7)) (Q8IL11 whole entry, looked up): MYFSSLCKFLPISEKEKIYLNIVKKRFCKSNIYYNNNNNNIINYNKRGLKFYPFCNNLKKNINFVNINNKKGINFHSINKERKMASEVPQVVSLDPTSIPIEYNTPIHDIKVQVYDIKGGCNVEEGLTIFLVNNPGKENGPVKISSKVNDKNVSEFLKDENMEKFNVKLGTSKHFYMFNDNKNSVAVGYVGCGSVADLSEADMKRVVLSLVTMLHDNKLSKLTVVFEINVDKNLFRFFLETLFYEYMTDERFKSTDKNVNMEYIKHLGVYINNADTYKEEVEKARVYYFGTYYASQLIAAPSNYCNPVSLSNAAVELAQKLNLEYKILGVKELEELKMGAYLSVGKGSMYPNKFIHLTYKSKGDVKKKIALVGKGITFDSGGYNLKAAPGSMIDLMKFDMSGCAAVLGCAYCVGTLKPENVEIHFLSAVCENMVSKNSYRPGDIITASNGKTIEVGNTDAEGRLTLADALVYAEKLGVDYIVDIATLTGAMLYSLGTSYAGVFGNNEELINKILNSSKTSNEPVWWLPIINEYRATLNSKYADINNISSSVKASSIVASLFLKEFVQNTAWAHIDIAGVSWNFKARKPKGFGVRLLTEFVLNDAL

inhibition, inactive:
Cc1ccc2nc(SCCC(=O)O)cc(C)c2c1 43.9%, Nc1nc(-c2ccccc2Br)cs1 -3.14%, Cc1cc(C)nc(Nc2n[nH]c(-c3ccccc3Br)n2)n1 -2.55%, CC(C)CC(C(=O)O)N1C(=O)[C@@H]2[C@H](C1=O)[C@@H]1C[C@H]2C(Br)C1Br (stereo not given in full) 42.5%, Cc1[nH]n(-c2ncc(-c3ccccc3)s2)c(=O)c1C(c1ccc(Br)cc1)C(C#N)C#N (stereo not given) 6.12%, Cc1[nH]n(-c2ncc(-c3ccccc3)s2)c(=O)c1C(c1ccc(Cl)cc1)C(C#N)C#N (stereo not given) 21.9%, O=C(COC(=O)Cc1c[nH]c2ccccc12)Nc1ccccc1 0.86%, CC(C)(C)c1ccc(C(=O)C2CCCN(C(=O)C3CCOCC3)C2)cc1 (stereo not given) -15.1%, O=C(CN1CCC(n2nnc3cc(C(F)(F)F)ccc32)CC1)N1CCc2ccccc21 10.6%, CC(C)(C)SCCNC(=O)CN1C(=O)c2ccccc2S1(=O)=O 32.2%, O=C(CN1C(=O)c2ccccc2S1(=O)=O)Nc1ccccc1C(=O)NCc1ccco1 23.5%, Cc1ccc(SCCNC(=O)CN2C(=O)c3ccccc3S2(=O)=O)cc1 54.1%, COc1ccc(CCNC(=O)CN2C(=O)c3ccccc3S2(=O)=O)cc1 34.7%, O=C(CN1C(=O)c2ccccc2S1(=O)=O)NCCC1=CCCCC1 43.9%, Cc1ccc(CSCCNC(=O)CN2C(=O)c3ccccc3S2(=O)=O)cc1 46.9%, Cc1ccc(N(C(C)C(=O)O)S(=O)(=O)c2c(C)[nH]c(=O)[nH]c2=O)cc1 (stereo not given) 3.87%, c1ccc(Cn2nnc3c(N4CCc5ccccc54)ncnc32)cc1 -4.35%, CCCNC(=O)NS(=O)(=O)c1cnccc1Sc1ccc(Cl)c(Cl)c1 9.08%, Cc1ccc(NC(=O)Cn2cccc2C2=NC(c3ccccc3)CO2)cc1C (stereo not given) -6.31%, COC(=O)CSc1nc2cc3c(cc2cc1C)OCO3 -14.1%, Cc1c(Br)ccc(NC(=O)CCN2C(=O)C3C4CCC(C4)C3C2=O)c1C (stereo not given) 15.8%, Cc1cc(NC(=O)CCN2C(=O)C3C4CCC(C4)C3C2=O)cc(C)c1Br (stereo not given) 3.99%, O=C(NCc1ccccn1)C(=O)N/N=C/c1ccc2c(c1)OCO2 9.75%, Nc1nc2c(s1)CC(c1ccccc1)CC2 (stereo not given) 18.1%, COc1ccc(C2CC(=O)c3sc(NC(C)=O)nc3C2)cc1 (stereo not given) -0.56%, Nc1nc2c(s1)C(=O)CCC2 12.6%, COc1ccc(Nc2ncc3c(n2)CC(c2ccc(OC)cc2)CC3=O)cc1 (stereo not given) 0.52%, CC(C)C(=O)Nc1nnc(SCC(=O)Nc2ccc3c(c2)OCO3)s1 14.7%, CCCC(=O)Nc1nnc(SCC(=O)Nc2ccc3c(c2)OCCO3)s1 -3.46%, O=C(CSc1ncn(-c2ccccc2)n1)Nc1ccc2c(c1)OCCO2 27.7%, CC(C)c1nc(SCC(=O)Nc2ccc3c(c2)OCCO3)n[nH]1 20.1%, CCc1c(C)nc(SCC(=O)Nc2ccc(Br)cc2)[nH]c1=O 19.5%, Cc1csc(SCC(=O)Nc2ccc3c(c2)OCCO3)n1 -1.69%, Nc1nc(SCC(=O)Nc2ccc3c(c2)OCO3)n[nH]1 4.7%, Cc1cc(=O)[nH]c(SCC(=O)Nc2ccc3c(c2)OCCO3)n1 36.2%, CCc1nc(SCC(=O)N2CCN(c3ccccc3)CC2)c2c(=O)n(C)c(=O)n(C)c2n1 3.46%, O=C(Nc1ccc(S(=O)(=O)NCc2ccco2)cc1)C1CCCCC1 2.33%, CC(=O)c1sc(NC(=O)CCOc2ccccc2)nc1C -0.71%, CCN1CCN(C(=O)CN(C)S(=O)(=O)c2ccc(Cl)cc2)CC1 -6.75%, CC(C)CNC(=O)C1CCN(c2ccc(S(=O)(=O)N3CCOCC3)cc2)CC1 -3.46%, CSc1nc(Cc2ccccc2)nc2ccccc12 0.06%, COc1ccc2c(c1)c(C(=O)N/N=C/c1ccc(OC)c(OC)c1)c(C)n2C -4.74%, COc1ccc2c(c1)c(C(=O)N/N=C/c1cccc(O)c1)c(C)n2C 11.1%, COCCNC(=O)CN(c1ccccc1OC)S(C)(=O)=O 6.69%, CC(=O)Nc1ccc(NC(=O)/C=C/c2ccccc2)cc1 -5.95%, COc1cccc(OCCCCN2CC(C)OC(C)C2)c1 (stereo not given) 8.69%, CSc1nc2cc(Cl)ccc2s1 -8.15%, O=C1OCCC1Sc1nc2cc(Cl)ccc2s1 (stereo not given) 11.7%, Cc1cc(C(F)(F)F)nc(SCC(=O)NC2CC3CCC2C3)n1 (stereo not given) 4.48%, O=C(N/N=C/c1cccc(O)c1)c1ccc(COc2cccc3cccnc23)cc1 3.53%, CC(Nc1ccc(Br)cc1)C(=O)N/N=C/c1ccccc1OCc1ccccc1 (stereo not given) -9.93%, Cc1ccccc1NC(C)C(=O)N/N=C/c1ccccc1OCc1cccc(Br)c1 (stereo not given) -0.47%, COc1ccc(NC(C)C(=O)N/N=C/c2ccccc2OCc2cccc(Br)c2)cc1 (stereo not given) 3.79%, O=C(N/N=C/c1ccncc1)c1ccc(COc2cccc3cccnc23)cc1 8.86%, COc1cccc(/C=N/NC(=S)Nc2cccc(C(=O)O)c2)c1O 44.2%, CC1(C)CC2CC(C)(CN2/C=C2/CCCCC2=O)C1 (stereo not given) 16.8%, CCC1S/C(=N/N=C/c2ccco2)N(c2ccc(F)cc2)C1=O (stereo not given) 5.93%, O=[N+]([O-])c1cccc2ccc(/C=C/c3ccc(C(F)(F)F)cc3)nc12 5.36%, Cc1cc(N=Cc2c(O)n(-c3ccc(C)c(C)c3)c(=O)c3ccccc23)no1 -34.1%, COc1ccc(OCC(=O)OC(C)CN2CCOCC2)cc1 (stereo not given) 4.55%, COc1cccc(CC(=O)n2nc(N)c3cc4ccc(OC)cc4nc32)c1 -8.98%, O=C(CCC(=O)N1CCN(S(=O)(=O)c2ccc(Cl)cc2)CC1)Nc1ccc2ccccc2c1 -4.1%, CCc1ccc(C2NC(=S)NC3=C2C(=O)CC(C)(C)C3)cc1 (stereo not given) -1.26%, CCOC(=O)c1c(C)[nH]c(C(=O)/C(C#N)=C/c2ccc(OC)c(OC)c2)c1C 9.47%, CC(C)NC(=O)COC(=O)c1ccc(S(=O)(=O)N2CCCC2)cc1 -2.13%, CCCS(=O)(=O)N1CCN(S(=O)(=O)c2ccccc2)CC1 -6.24%, O=C(CCC(=O)N(CC(=O)NC1CCCCC1)c1ccc2c(c1)OCCO2)Nc1ccccn1 9.63%, O=C(CSc1nnc(Nc2ccccc2F)s1)c1cc2ccccc2o1 32.5%, COc1ccc(Nc2nnc(SCC(=O)c3cc4ccccc4o3)s2)cc1 4.36%, O=S(=O)(c1ccccc1)N1CCN(c2nc(-c3cccs3)nc3ccccc23)CC1 4.27%, CC(C)CC(NC(=O)c1cccs1)c1nnc(SCc2ccc(Cl)c(Cl)c2)n1C (stereo not given) 4.91%, C/C=C/C(=O)OCC(=O)Nc1ccc(SC(F)F)cc1 -1.79%, Cc1nn(-c2ccccc2)c(N2CCCC2)c1/C=C1\N=C(c2ccccc2)OC1=O 2.36%, O=C(O)C1CC=CCC1C(=O)Nc1ccccc1C(=O)N1CCN(c2ccc(Cl)cc2)CC1 (stereo not given) 56.6%, O=C(CCC(=O)Nc1ccc(Cl)cc1Cl)NNC(=O)[C@@H]1CCCC[C@@H]1C(=O)O -2.95%, O=C(O)C1CCCCC1C(=O)Nc1ccc(F)cc1F (stereo not given) 41.3%, COC(=O)c1ccccc1NC(=O)C1CC=CCC1C(=O)O (stereo not given) 29.7%, Cc1ccc(Cl)cc1NC(=O)C1CCCCC1C(=O)O (stereo not given) 10.3%, O=C(O)C1CCCCC1C(=O)Nc1ccccc1Cl (stereo not given) 43.9%, O=C(O)C1CCCCC1C(=O)Nc1cccc2ccccc12 (stereo not given) 39.5%, Cc1ccc(F)c(NC(=O)C2CCCCC2C(=O)O)c1 (stereo not given) 4.08%, COc1ccc(C(=O)Nc2cccc(-c3nc4ncccc4o3)c2C)cc1OC 2.86%, COc1ccc(Cn2c(CCC(=O)Nc3ccc(C)cc3)nc3cccnc32)cc1 -4.5%, CCOC(=O)C(C(=O)OCC)C1CS(=O)(=O)CC1C(C(=O)OCC)C(=O)OCC (stereo not given) 17%, COc1ccc(CCNC(=O)CC2Nc3ccccc3NC2=O)cc1 (stereo not given) 3.68%, COc1ccccc1NC(=O)NCc1ccco1 4.76%, Cc1cc(=O)[nH]c(SCC(=O)Nc2ccc(Br)cn2)n1 19.5%, O=C(O)C1CC=CCC1C(=O)NNc1c(Cl)cc(Cl)cc1Cl (stereo not given) 3.9%, O=C(O)C1=C(C(=O)Nc2cc(C(F)(F)F)ccc2Cl)CCCC1 8.32%, O=C(CNC1CC1)Nc1cc(C(F)(F)F)ccc1Cl 1.31%, O=C(NNC(=O)[C@H]1CC=CC[C@H]1C(=O)O)c1ccc(Cl)cc1Cl 0.37%, CCOC(=O)c1cnc2c(OC)cccc2c1Nc1ccc2c(c1)OCCO2 2.45%, O=C(Nc1nc2cc3c(cc2s1)OCCO3)c1ccc(N2C(=O)CCC2=O)cc1 0.52%, O=C(O)c1cc2c(cc1Br)OCCCO2 -43.7%, COc1ccc(OC)c(NC(=O)c2cccnc2Sc2ccccc2)c1 -17.3%
